# Data published in PubChem BioAssay (NCI).
# This is part of a sample that, as a whole, favours compounds with a hit. Of some 83,000 tested, about 20% had one in any assay.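 Testing used 96-well plates and a 48-hour single-concentration exposure. Example: -40 means 40% of the starting cells died.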 Values without a mark were called inactive. Calls of active or inactive are those of the source. The calls were made as follows: active = growth percent below 10; inactive = the rest.
# How the values were obtained:
# Assay in all cases: NCI-60 one-dose screen, 48 h (100 = growth as untreated, 0 = no growth, -100 = all killed)
# Conditions in all cases: 10 µM unless noted
# NCI-H23 lung = tested on: NCI-H23 lung
# NCI-H226 lung = tested on: NCI-H226 lung
# NCI-H322M lung = tested on: NCI-H322M lung
# HOP-62 NSCLC = tested on: HOP-62 NSCLC
# NCI-H460 lung = tested on: NCI-H460 lung
# HOP-92 NSCLC = tested on: HOP-92 NSCLC
# NCI-H522 lung = tested on: NCI-H522 lung
# A549/ATCC NSCLC = tested on: A549/ATCC NSCLC
# 786-0 renal = tested on: 786-0 renal
# COLO 205 colon = tested on: COLO 205 colon
# DU-145 prostate = tested on: DU-145 prostate
# K-562 leukemia = tested on: K-562 leukemia
# MALME-3M melanoma = tested on: MALME-3M melanoma
# RXF 393 renal = tested on: RXF 393 renal
# SF-268 CNS = tested on: SF-268 CNS
# SF-295 CNS = tested on: SF-295 CNS
# SF-539 CNS = tested on: SF-539 CNS
# UACC-257 melanoma = tested on: UACC-257 melanoma
# MDA-MB-231 breast = tested on: MDA-MB-231 breast
SMILES,growth (NCI-H23 lung),growth (NCI-H226 lung),growth (NCI-H322M lung),growth (HOP-62 NSCLC),growth (NCI-H460 lung),growth (HOP-92 NSCLC),growth (NCI-H522 lung),growth (A549/ATCC NSCLC),growth (786-0 renal),growth (COLO 205 colon),growth (DU-145 prostate),growth (K-562 leukemia),growth (MALME-3M melanoma),growth (RXF 393 renal),growth (SF-268 CNS),growth (SF-295 CNS),growth (SF-539 CNS),growth (UACC-257 melanoma),growth (MDA-MB-231 breast)
COc1ccc(NC(=O)c2cccc(-c3cc(=O)c4c(O)c(OC)c(OC)cc4o3)c2)cc1,91.3%,91.9%,99.5%,72.2%,92.7%,23.6%,79.4%,81.3%,43%,97.6%,96.9%,91.8%,80.6%,92%,54.6%,104%,56.1%,79.2%,
Cc1nc(Nc2cccc(NC(=O)Nc3ccc(Cl)cc3)c2)c2ccccc2n1,96%,90.4%,89.7%,107%,70.5%,90.7%,68.6%,91.6%,96.1%,103%,91.7%,67.6%,87.3%,,102%,88.2%,94.6%,101%,86.4%
COc1ccc(/C(C)=C(\c2ccc(Cl)cc2)c2ccc(OCCN3CCCCC3)cc2)cc1F,48.1%,77%,76.1%,16.8%,7.34% (active),59.6%,65.5%,53%,2.47% (active),5.95% (active),63.3%,1.56% (active),-27.2% (active),,63.5%,-19.7% (active),4.69% (active),24.6%,49.5%
COc1ccc(/C=C2\COc3ccc(O)c(O)c3C2=O)c(OC)c1,78.8%,92.4%,73.7%,72.9%,72.4%,91.5%,-17% (active),62.9%,61.1%,107%,67.2%,14%,32.9%,,54.8%,95.6%,49.5%,54.4%,56.6%
COc1ccc(OC)c(/C=C2\COc3ccc(O)cc3C2=O)c1,104%,98.5%,92.3%,108%,101%,93.7%,38%,101%,96.4%,109%,107%,9.33% (active),81.9%,,99.2%,102%,90.5%,99.4%,98.3%
CN(C)CCn1cc(-c2ccc3c(Nc4ccc(CC(=O)Nc5cccc(F)c5)cc4)ncnc3c2)cn1,-57.2% [30 µM] (active),-36.7% [30 µM] (active),-94.5% [30 µM] (active),-23.2% [30 µM] (active),-74.1% [30 µM] (active),-28.8% [30 µM] (active),-30.5% [30 µM] (active),-41.4% [30 µM] (active),-50.8% [30 µM] (active),-61.8% [30 µM] (active),-95.8% [30 µM] (active),-29.2% [30 µM] (active),-92% [30 µM] (active),,-61.7% [30 µM] (active),-79.8% [30 µM] (active),-94.2% [30 µM] (active),-59.7% [30 µM] (active),-85.7% [30 µM] (active)
COc1ccc(/C=C2\COc3ccc(O)cc3C2=O)c(OC)c1,83.4%,104%,86.5%,56.3%,40.6%,79.5%,39.1%,51.6%,91.2%,108%,65.8%,12.4%,60.9%,,70.2%,80.1%,57.5%,74.8%,60.9%
COc1cccc(/C=C2\COc3ccc(O)cc3C2=O)c1OC,86.6%,95.2%,90.5%,88.4%,67.8%,86.8%,28.7%,105%,86.1%,92.1%,45.1%,5.8% (active),73.9%,,85%,95.7%,72.2%,83.3%,85.1%
COc1cc(-c2ncn(/C=C\c3nnco3)n2)cc(C(F)(F)F)c1,26.6%,-0.243% (active),8.72% (active),39.8%,0.25% (active),61.4%,-11.4% (active),16.7%,5.1% (active),0.0945% (active),18.4%,6.9% (active),2.52% (active),-26.2% (active),10.9%,53.6%,6.11% (active),53%,
CCCCN(Cc1ccc(C(=O)NO)cc1)C(=O)Nc1ccc(OCCCCCCCCCn2cc(CCCCC(=O)N[C@H](C(=O)N3C[C@H](O)C[C@H]3C(=O)NCc3ccc(-c4scnc4C)cc3)C(C)(C)C)nn2)cc1,33.4%,46.1%,63.7%,39.7%,11.6%,-11.4% (active),19.5%,86.8%,69.8%,36.9%,50.8%,16.2%,23.8%,,36.2%,92%,32%,60%,59.6%
CN(C)CCN1C(=O)c2cccc3c(-c4ccc(-c5nc6c7ccccc7c7ccccc7c6[nH]5)cc4)ccc(c23)C1=O,109%,101%,114%,106%,111%,71.3%,94.2%,90.4%,18.2%,105%,102%,28.5%,110%,,105%,105%,92.7%,110%,89.1%
C=C1C(=O)O[C@H]2[C@H]1CC/C(COC(=O)/C=C\C(=O)NCc1ccc(Cn3c(=O)sn(-c4ccc(Cl)cc4)c3=O)cc1)=C\CC[C@@]1(C)O[C@@H]21,-63.6% (active),-58.9% (active),-18.5% (active),-34.7% (active),-73.2% (active),-66.7% (active),-55.9% (active),-43.7% (active),-82.5% (active),-45% (active),-94.7% (active),-20.5% (active),-93.1% (active),,-74.4% (active),56.2%,-100% (active),-64.8% (active),-86.1% (active)
COc1ccc(/C(C)=C(\c2ccc(Cl)cc2)c2ccc(OCCN(C)C)cc2)cc1F,86.7%,95.5%,77.4%,64.8%,22.2%,65.6%,87.5%,59%,62.9%,26%,79.5%,3.97% (active),19.2%,,74.5%,42.5%,55.2%,5.92% (active),71.3%
COc1ccc(OC)c(C(=O)Nc2cccc(-c3cc(=O)c4ccccc4o3)c2)c1,92.8%,92.4%,86.9%,89.1%,90%,93.7%,68.1%,88.8%,92.6%,104%,88.1%,90.1%,83.3%,,74.2%,88.6%,84.4%,100%,83.4%
Cc1cc(C)on1,109%,103%,111%,111%,116%,89.3%,107%,97.9%,101%,112%,,102%,112%,101%,,115%,103%,91.6%,104%
CO/C(=C1/NC(=O)C(Cc2ccc(O)c(Br)c2)N(C)C(=O)C(C)NC(=O)CCC/C=C(\C)CCC(C)OC1=O)c1ccccc1 (stereo not given),25.1%,-33.9% (active),-34.3% (active),-19.7% (active),-22.1% (active),-53.9% (active),-61.1% (active),-49.5% (active),-35.6% (active),7.23% (active),-17.3% (active),6.13% (active),,-79.5% (active),-43.6% (active),-65.3% (active),-52.3% (active),-54% (active),-31.3% (active)
O=c1oc2ccc(Cl)cc2cc1-c1cs/c(=N/N=C\c2ccc(Cl)cc2)n1/N=C/c1ccc(Cl)cc1,99.7%,102%,97.9%,109%,105%,98%,75.2%,89.3%,97.9%,109%,108%,,98.9%,113%,104%,108%,107%,95.1%,101%
